Results published in PubChem BioAssay AID1159580 (chemical genetic matrix, 2015).
Several values for one entry are separate records, joined by “and”; a condition that tells them apart may be missing. Identical values can stand only once. Out of some 5,500 compounds screened, about 2,000 (36%) were called active. Inconclusive results (about 18%) are left out. No stated cut-off is given here; in the data, active means normalized growth mostly below about 0.91 (no sharp cut-off); inconclusive means no clear call, values can overlap the other calls; inactive means mostly above about 0.92. Some of the results follow.

Experiment: chemical genetic growth profiling, strain panel (AID 1159580);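 further: tested at 20 µM; growth read once vehicle control cultures reached saturation at 30 °C; 1 = growth at the plate median or of vehicle wells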
Conditions: S. cerevisiae deletion strains, growth OD

Measured: normalized growth

COc1ccc(-c2cc(=O)c3ccccc3o2)cc1
active: locus YAL013W, strain DEP1, stronger effect = lower value 0.682 | locus YAL021C, strain ccr4, stronger effect = lower value 0.888 | locus YAL026C, strain drs2, stronger effect = lower value 0.828 | locus YAL030W, strain snc1, stronger effect = lower value 0.905 | locus YBL061C, strain skt5, stronger effect = lower value 0.869 | locus YBR009C, strain hhf1, stronger effect = lower value 0.725 | locus YBR023C, strain chs3, stronger effect = lower value 0.811 | locus YBR171W, strain sec66, stronger effect = lower value 0.869 | locus YBR231C, strain swc5, stronger effect = lower value 0.857 | locus YBR279W, strain paf1, stronger effect = lower value 0.881 | locus YCL011C, strain gbp2, stronger effect = lower value 0.809 | locus YCL016C, strain dcc1, stronger effect = lower value 0.781 | locus YCL029C, strain bik1, stronger effect = lower value 0.753 | locus YCL061C, strain MRC1, stronger effect = lower value 0.833 | locus YCL069W, strain vba3, stronger effect = lower value 0.863 | locus YDL035C, strain GPR1, stronger effect = lower value 0.656 | locus YDL040C, strain nat1, stronger effect = lower value 0.923 | locus YDL074C, strain BRE1, stronger effect = lower value 0.452 | locus YDL101C, strain DUN1, stronger effect = lower value 0.655 | locus YDL192W, strain arf1, stronger effect = lower value 0.685 | locus YDR101C, strain arx1, stronger effect = lower value 0.884 | locus YDR137W, strain rgp1, stronger effect = lower value 0.53 | locus YDR162C, strain NBP2, stronger effect = lower value 0.274 | locus YDR195W, strain ref2 1.3 [resistant] | locus YDR297W, strain sur2, stronger effect = lower value 0.899 | locus YDR318W, strain mcm21, stronger effect = lower value 0.792 | locus YDR335W, strain msn5, stronger effect = lower value 0.902 | locus YDR388W, stronger effect = lower value 0.807 | locus YDR392W, strain spt3, stronger effect = lower value 0.406 | locus YDR502C, strain sam2, stronger effect = lower value 0.757 | locus YEL003W, strain gim4, stronger effect = lower value 0.79 | locus YEL037C, strain rad23, stronger effect = lower value 0.904 | locus YEL061C, strain CIN8 (second series), stronger effect = lower value 0.904 | locus YEL061C, strain CIN8, stronger effect = lower value 0.672 | locus YER015W, strain faa2, stronger effect = lower value 0.904 | locus YER016W, strain bim1, stronger effect = lower value 0.918 | locus YER111C, strain swi4, stronger effect = lower value 0.881 | locus YER155C, strain BEM2 (second series), stronger effect = lower value 0.283 | locus YER155C, strain BEM2, stronger effect = lower value 0.734 | locus YER167W, strain BCK2, stronger effect = lower value 0.739 | locus YGL086W, strain mad1, stronger effect = lower value 0.762 | locus YGL167C, strain pmr1, stronger effect = lower value 0.894 | locus YGL173C, strain kem1, stronger effect = lower value 0.798 | locus YGL240W, strain doc1, stronger effect = lower value 0.756 | locus YGL248W, strain PDE1, stronger effect = lower value 0.636 | locus YGL253W, strain hxk2, stronger effect = lower value 0.681 | locus YGR135W, strain pre9, stronger effect = lower value 0.747 | locus YHR013C, strain ard1, stronger effect = lower value 0.771 | locus YHR027C, strain rpn1, stronger effect = lower value 0.916 | locus YHR079C, strain IRE1 (second series), stronger effect = lower value 0.887 | locus YHR129C, strain ARP1, stronger effect = lower value 0.661 | locus YHR142W, strain chs7, stronger effect = lower value 0.584 | locus YHR200W, strain rpn10, stronger effect = lower value 0.868 | locus YIL066C, strain RNR3, stronger effect = lower value 0.55 | locus YIL073C, strain SPO22, stronger effect = lower value 0.66 | locus YIR030C, strain dcg1, stronger effect = lower value 0.804 | locus YJL092W, strain hpr5, stronger effect = lower value 0.884 | locus YJL095W, strain BCK1 (second series), stronger effect = lower value 0.707 | locus YJL164C, strain tpk1, stronger effect = lower value 0.754 | locus YJL166W, strain qcr8, stronger effect = lower value 0.771 | locus YJL168C, strain set2, stronger effect = lower value 0.922 | locus YJL187C, strain SWE1 (second series), stronger effect = lower value 0.668 | locus YJL187C, strain SWE1, stronger effect = lower value 0.9 | locus YJR043C, strain POL32, stronger effect = lower value 0.724
inactive: locus YBR021W, strain FUR4, stronger effect = lower value 0.949 | locus YBR229C, strain ROT2, stronger effect = lower value 0.932 | locus YCR088W, strain abp1, stronger effect = lower value 0.926 | locus YDL005C, strain med2, stronger effect = lower value 0.919 | locus YDL185W, strain tfp1, stronger effect = lower value 0.907 | locus YDR001C, strain nth1, stronger effect = lower value 0.923 | locus YDR069C, strain doa4, stronger effect = lower value 0.926 | locus YDR159W, strain sac3, stronger effect = lower value 0.998 | locus YDR334W, strain swr1, stronger effect = lower value 0.943 | locus YER110C, stronger effect = lower value 0.927 | locus YFR010W, strain ubp6, stronger effect = lower value 0.911 | locus YGL078C, strain dbp3, stronger effect = lower value 0.933 | locus YGL227W, strain vid30, stronger effect = lower value 0.92 | locus YGR252W, strain gcn5, stronger effect = lower value 0.824 | locus YHR079C, strain IRE1, stronger effect = lower value 1 | locus YHR094C, strain hxt1, stronger effect = lower value 0.939 | locus YIL125W, strain kgd1, stronger effect = lower value 0.949 | locus YJL115W, strain asf1, stronger effect = lower value 0.915 | locus YJL129C, strain trk1, stronger effect = lower value 0.916 | locus YJL134W, strain LCB3, stronger effect = lower value 0.928 | locus YJL154C, strain vps35, stronger effect = lower value 0.938
0.398 (active) and 0.992 (inactive): locus YHR030C, strain SLT2, stronger effect = lower value
0.277 (active) and 0.975 (inactive): locus YJL095W, strain BCK1, stronger effect = lower value
